Among all 5,500 compounds or so, about 2,000 (36%) were called active. Not shown: some 18% with an inconclusive outcome. Cut-off read from the data, not from the text of the source: active = normalized growth mostly below about 0.91 (no sharp cut-off); inconclusive = no clear call, values can overlap the other calls; inactive = mostly above about 0.92. The list shows a part of the results.
Assay: chemical genetic growth profiling, strain panel (AID 1159580);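 note: tested at 20 µM; growth read once vehicle control cultures reached saturation at 30 °C; 1 = growth at the plate median or of vehicle wells; lower values mean less growth of the strain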
Conditions: S. cerevisiae deletion strains, growth OD
[1] = locus YHR030C, strain SLT2, active compounds read low
[2] = locus YHR079C, strain IRE1, active compounds read low
[3] = locus YJL095W, strain BCK1, active compounds read low
[4] = locus YJR066W, strain TOR1, active compounds read low
[5] = locus YLR113W, strain HOG1, active compounds read low
[6] = locus YNL183C, strain NPR1, active compounds read low
[7] = locus YOR231W, strain MKK1, active compounds read low
[8] = locus YPL256C, strain CLN2, active compounds read low

Measured: normalized growth

CC(N)C12CC3CC(CC(C3)C1)C2 (centres undefined)
inactive: [1] 0.992 | [2] 0.977 | [3] 0.989 | [4] 0.935 | [5] 1.02 | [6] 0.944 | [7] 1.01 | [8] 0.979

CCOC(=O)N/N=C\c1cc(Cl)cc(Cl)c1O
active: locus YGR092W, strain DBF2, active compounds read low 0.251 | [1] 0.512 | [4] 0.473 | locus YKL048C, strain ELM1, active compounds read low 0.72 | [5] 0.67 | locus YLR133W, strain CKI1, active compounds read low 0.727 | locus YLR403W, strain SFP1, active compounds read low 0.425 | locus YMR205C, strain PFK2 (second series), active compounds read low 0.714 | locus YNL020C, strain ARK1, active compounds read low 0.679 | [6] 0.556 | locus YNL307C, strain MCK1 (second series), active compounds read low 0.621 | locus YOR061W, strain CKA2, active compounds read low 0.471 | locus YPL153C, strain RAD53, active compounds read low 0.67 | [8] 0.641
inactive: locus YAR019C, strain CDC15, active compounds read low 0.948 | locus YBL105C, strain PKC1, active compounds read low 0.95 | locus YBR135W, strain CKS1, active compounds read low 0.928 | locus YBR136W, strain MEC1, active compounds read low 0.951 | locus YBR160W, strain CDC28, active compounds read low 0.938 | locus YDL017W, strain CDC7, active compounds read low 0.941 | locus YDL028C, strain MPS1, active compounds read low 0.942 | locus YDL101C, strain DUN1, active compounds read low 0.95 | locus YDL108W, strain KIN28, active compounds read low 0.935 | locus YDL132W, strain cdc53, active compounds read low 0.914 | locus YDL214C, strain PRR2, active compounds read low 0.824 | locus YDR052C, strain DBF4, active compounds read low 0.946 | locus YDR054C, strain cdc34, active compounds read low 0.928 | locus YDR226W, strain ADK1, active compounds read low 0.926 | locus YDR477W, strain SNF1, active compounds read low 0.741 | locus YER123W, strain YCK3, active compounds read low 0.765 | locus YER133W, strain GLC7, active compounds read low 0.828 | locus YFL009W, strain cdc4, active compounds read low 0.94 | locus YFL029C, strain CAK1, active compounds read low 0.931 | locus YFR003C, strain YPI1, active compounds read low 0.942 | locus YFR019W, strain FAB1, active compounds read low 0.87 | locus YFR028C, strain CDC14, active compounds read low 0.938 | locus YGR040W, strain KSS1, active compounds read low 0.737 | locus YGR052W, strain FMP48, active compounds read low 0.665 | [2] 0.626 | locus YHR082C, strain KSP1, active compounds read low 0.655 | locus YHR205W, strain SCH9, active compounds read low 0.586 | locus YIL147C, strain SLN1, active compounds read low 0.943 | [3] 0.535 | locus YJL128C, strain PBS2, active compounds read low 0.877 | locus YJL157C, strain FAR1, active compounds read low 0.785 | locus YJR016C, strain ILV3, active compounds read low 0.935 | locus YJR066W, strain TOR1 (second series), active compounds read low 0.743 | locus YKL067W, strain YNK1, active compounds read low 0.814 | locus YKL101W, strain HSL1, active compounds read low 0.74 | locus YKL193C, strain SDS22, active compounds read low 0.932 | locus YKL203C, strain TOR2, active compounds read low 0.756 | locus YML070W, strain DAK1, active compounds read low 0.789 | locus YMR001C, strain CDC5, active compounds read low 0.948 | locus YMR277W, strain FCP1, active compounds read low 0.936 | locus YNL006W, strain LST8, active compounds read low 0.956 | locus YNL161W, strain CBK1, active compounds read low 0.947 | locus YNL207W, strain RIO2, active compounds read low 0.931 | locus YNL222W, strain SSU72, active compounds read low 0.934 | locus YOL078W, strain AVO1, active compounds read low 0.94 | locus YOL136C, strain PFK27, active compounds read low 0.784 | locus YOR119C, strain RIO1, active compounds read low 0.729 | [7] 0.69 | locus YOR329C, strain SCD5, active compounds read low 0.943 | locus YPL031C, strain PHO85, active compounds read low 0.747 | locus YPL204W, strain HRR25, active compounds read low 0.706 | locus YPL209C, strain IPL1, active compounds read low 0.944 | locus YPR025C, strain CCL1, active compounds read low 0.934 | locus YPR106W, strain ISR1, active compounds read low 0.918 | locus YPR111W, strain DBF20, active compounds read low 0.92 | strain NNK1, active compounds read low 0.92 | strain TSCII, active compounds read low 0.952
